From PubChem BioAssay AID686970 (National Center for Advancing Translational Sciences (NCATS), 2013)
The whole screen tested about 360,000 compounds, of which about 6,000 (1.7%) were called active. Roughly 8% stayed inconclusive and do not appear here. Calls come from the whole dose curve; as a rule, active = well fitted cell-killing curve with a large enough effect; inconclusive = small, poorly fitted or top-dose-only effect, or effect the other way; inactive = flat fitted curve, though single readings scatter. The full list was thinned out, with actives kept by preference.

Assay: qHTS for induction of synthetic lethality in tumor cells producing 2HG: qHTS for the HT-1080-NT fibrosarcoma cell line;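 note: NT is the 2HG producing partner of a matched IDH1 knockdown line; nearly all actives have a fitted effect of over 55% in size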;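 for activity, negative = less viability: 0% = DMSO-treated cells and -100% = media-only wells without cells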
Details: HT-1080-NT fibrosarcoma viability, CellTiter-Glo ATP luminescence, 48 h; series mostly up to 46.1 µM; activity, negative = less viability: at the top concentration
Summary of the method: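 A 48-hour cytotoxicity screen used HT-1080-NT cells plated 2 hours before compound delivery. ATP-based CellTiter-Glo luminescence measured viability, normalized to DMSO and no-cell controls.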
Potency is the fitted concentration of half-maximal effect.

| SMILES | activity, negative = less viability | Potency |
| --- | --- | --- |
| CCCS(=O)(=O)NC(=O)C1(C)CCCN(C(=O)c2cc(C)on2)C1 (stereo not given) | 23.2% (inactive) | – |
| CC1=C(C(=O)N(C)C)CC(CC(=O)NCCN2CCOCC2)C(=O)N1Cc1ccccc1 (stereo not given) | 13% (inactive) | – |
| CC1CCCCN1CCCNC(=O)Cn1ncc2c([nH]c3ccccc32)c1=O (stereo not given) | -7.98% (inactive) | – |
| O=C(NCc1ccccn1)[C@@H]1CCCN1C(=O)[C@@H]1CCCN1C(=O)c1ccccc1 | 19.3% (inactive) | – |
| CC1(Oc2cccc(F)c2)CCN(Cc2ccccc2OC(F)F)C1 (stereo not given) | -3.09% (inactive) | – |
| O=S1(=O)CC(N2CCSCC2)CN1Cc1cn(Cc2cccc(Cl)c2)nn1 (stereo not given) | 18.5% (inactive) | – |
| CS(=O)(=O)Nc1cccc(-c2cn3ccccc3n2)c1 | 23.4% (inactive) | – |
| C[C@H]1CN([C@@H](C)CO)C(=O)c2cc(Br)cnc2O[C@H]1CN(C)S(=O)(=O)c1cccs1 | 5.18% (inactive) | – |
| Cc1ccc(C(=O)N/C(=C/c2ccc(-c3cccc([N+](=O)[O-])c3)o2)C(=O)NCCCN(C)C)cc1 | – | 14.6 µM (active) |
| CC1=C(C(=O)N(C(C)C)C(C)C)CC(CC(=O)NCC2CCCCC2)C(=O)N1Cc1ccccc1 (stereo not given) | 1.17% (inactive) | – |
| CC(=O)Oc1ccc(Cn2c(C)c(C(=O)NCc3ccc(C#N)cc3)sc2=O)cc1 | -29.4% (inactive) | – |
| OC[C@@H]1CN(Cc2cccs2)C[C@H](n2cnc3c(NC4CCCC4)ncnc32)O1 | 9.57% (inactive) | – |
| COC(=O)C[C@@H]1C=C[C@@H](NS(=O)(=O)c2cccc(OC)c2)[C@@H](CO)O1 | 12.9% (inactive) | – |
| O=[N+]([O-])c1ccc(NS(=O)(=O)c2ccccc2)c(Cl)c1 | – | 6.51 µM (active) |
| CCCCNC(=O)C[C@@H]1C[C@@]2(C(=O)OC)CC(C)(C)CC=C2N(Cc2ccco2)C1=O | 8.85% (inactive) | – |
| CC(=O)Nc1cnc(-c2ccc(O)cc2C)cn1 | 11.8% (inactive) | – |
| COc1cc([N+](=O)[O-])ccc1NC(=O)COC(=O)CCOc1ccc(C)cc1 | – | 20.6 µM (active) |
| CCC1CCCCN1CCCNC(=O)C1CCC(Cn2c(=O)[nH]c3ccccc3c2=O)CC1 (stereo not given) | -3.67% (inactive) | – |
| CC(C)Oc1cc(F)ccc1-c1cc(C(=O)Nc2ccc(F)cc2)[nH]n1 | 4.59% (inactive) | – |
| COc1ccc(CN2CCCC(CNC(=O)c3ccc(F)cc3)C2)cc1OC (stereo not given) | 4.21% (inactive) | – |
| Cc1c2cnn(CC(=O)NCCCN3CC(C)CC(C)C3)c(=O)c2c(C)n1Cc1ccc(Cl)cc1 (stereo not given) | – | 23.1 µM (active) |
| CC(C)CCNC(=O)c1[nH]c(C(F)(F)F)nc1-c1ccccc1 | 0.202% (inactive) | – |
| COc1cc(C2C(C#N)=C(N)Oc3n[nH]c(-c4ccccn4)c32)cc(OC)c1OC (stereo not given) | -0.64% (inactive) | – |
| COc1ccc(CNC(=O)C(Cc2ccccc2)n2cccc2)cc1 (stereo not given) | 12.5% (inactive) | – |
| O=C1c2ccccc2C(c2nc3ccccc3[nH]2)N1c1ccccc1 (stereo not given) | 6.74% (inactive) | – |
| COc1ccc(Cn2c(=O)[nH]c3cc(C(=O)N4CCN(C(=O)c5ccco5)CC4)ccc3c2=O)cc1 | 4.83% (inactive) | – |
| COc1cc(/C=N/Nc2nc3ccccc3s2)ccc1O | – | 20.6 µM (active) |

| SMILES | activity, negative = less viability | Potency |
| --- | --- | --- |
| COc1ccc(CC(N)c2csc(NC(=O)Nc3ccc(C(C)C)cc3)n2)cc1 (stereo not given) | – | 18.4 µM (active) |
| O=C1NC[C@@H](CCCCN2CCN(CCc3ccc(O)cc3)C(=O)C2=O)N(CC2CCCCC2)C1=O | 2.04% (inactive) | – |
| Cc1cccc(C(=O)Nc2ccc(C(=O)N/N=C/c3cccc(C)n3)cc2)c1 | -8.14% (inactive) | – |
| CC1(C)OC(=O)C2=C(CC(c3ccccc3)OC2CCc2ccccc2)O1 (stereo not given) | -19.5% (inactive) | – |
| COc1ccc(NC(=O)C(Br)C(C)C)cc1 (stereo not given) | 2.27% (inactive) | – |
| COc1ccccc1NC(=O)N(O)C1(C#N)CCCCC1 | 4.03% (inactive) | – |
| COc1ccc(S(=O)(=O)NCCCc2ccccc2)cc1 | 8.15% (inactive) | – |
| C[C@@H]1CN([C@H](C)CO)C(=O)c2cc(Br)cnc2O[C@@H]1CN(C)Cc1cncnc1 | -0.345% (inactive) | – |
| COc1ccc(CCNC(=O)c2c(C)nn(-c3ccccc3)c2Cl)cc1 | -8.7% (inactive) | – |
| CCCCOC(=O)Nc1nnc(CC(=O)NCc2ccccc2)s1 | – | 4.11 µM (active) |
| C/C(=N\NC(=O)Cc1ccc(Cl)cc1)c1ccccn1 | – | 1.78 µM (active) |
| C[C@@H]1CN([C@H](C)CO)C(=O)CCCn2cc(nn2)CO[C@H]1CN(C)S(=O)(=O)c1ccc(Oc2ccccc2)nc1 | 9.83% (inactive) | – |
| CC(C)(C)c1ccc(S(=O)(=O)NC(=O)C2(C)CCN2C(=O)CC2CC2)cc1 (stereo not given) | 16.8% (inactive) | – |
| CCN(CC)C(=O)C1=C(C)N(Cc2ccc(F)cc2)C(=O)C(CC(=O)NCc2cccc3ccccc23)C1 (stereo not given) | -8.28% (inactive) | – |
| CC(C)c1cc(C(=O)N(C)C2CCCN(Cc3ccccc3F)C2)n(C)n1 (stereo not given) | -7.41% (inactive) | – |
| CCCCC[C@@H]1C=C(C(=O)OCC)[C@H](c2ccccc2)N1S(=O)(=O)c1ccc(C)cc1 | -18.3% (inactive) | – |
| CCN1CCN(CCNC(=O)c2ccc(/C=C3/Sc4ccccc4N(Cc4cccc(C)c4)C3=O)cc2)CC1 | – | 23.1 µM (active) |
| CC1(C(=O)NS(=O)(=O)c2ccccc2Cl)CCN1C(=O)c1cccc(F)c1 (stereo not given) | 16.3% (inactive) | – |
| COc1ccc(NS(=O)(=O)c2ccc(NC(=O)c3ccc(N(C)S(C)(=O)=O)cc3)cc2)cc1 | – | 18.4 µM (active) |
| COc1ccc(Br)cc1/C=N/Nc1ccc(Cl)c(C(=O)O)c1 | 6.6% (inactive) | – |
| Cc1cc(C)cc(OCC(=O)NCc2cc(C)nc3ccccc23)c1 | -3.23% (inactive) | – |
| COC(=O)[C@@]12C[C@@H](CC(=O)N3CCCCC3)C(=O)N(Cc3ccc4c(c3)OCO4)C1=CCC(C)(C)C2 | -21.7% (inactive) | – |
| O=C(NCc1ccccc1)C1CNCC(C(=O)NCc2ccccc2)C1 (stereo not given) | 5.71% (inactive) | – |
| NS(=O)(=O)c1ccc(CNC(=O)c2cc(S(=O)(=O)N3CCOCC3)ccc2N2CCCC2)cc1 | 0.267% (inactive) | – |
| COCCNc1nc(NCc2ccc(NC(C)=O)cc2)c2sccc2n1 | 21.7% (inactive) | – |
| CCCCN(CCCC)CCC(O)c1cc2c(Cl)cc(Cl)cc2c2cc(C(F)(F)F)ccc12 (stereo not given) | – | 14.6 µM (active) |
| CCOC(=O)C(C(=O)c1ccccc1)C(c1ccccc1)c1nccc2ccccc12 (stereo not given) | -27.9% (inactive) | – |

| SMILES | activity, negative = less viability | Potency |
| --- | --- | --- |
| Cc1c(C(=O)NCC2CC2)sc(=O)n1Cc1cccc(F)c1 | 11% (inactive) | – |
| CC(C)(C)Nc1nc(-c2ccccn2)nc2ccccc12 | -14.3% (inactive) | – |
| Cc1cc([N+](=O)[O-])ccc1NS(=O)(=O)c1ccccc1 | -9.92% (inactive) | – |
| Cc1cc(=O)oc2cc(OCC3CC(c4ccccc4Cl)=NO3)ccc12 (stereo not given) | – | 0.708 µM (active) |
| CSc1ncnc2c1ncn2CCCNCC(C)c1ccccc1 (stereo not given) | -0.244% (inactive) | – |
| CCc1nc2c(OCCOc3ccc(F)cc3)cccn2c1N(C)C(=O)c1ccccc1F | -10.6% (inactive) | – |
| CCc1ccc(CNC(=O)C2CCN(c3nnc(C)c4c(C)n(-c5ccc(C)cc5)nc34)CC2)cc1 | – | 13 µM (active) |
| O=C(O)c1ccccc1Cc1ccc(F)c2ccccc12 | -0.43% (inactive) | – |
| O=C(COC(=O)c1ccc([N+](=O)[O-])cc1Cl)NC(=O)c1ccccc1 | 7.05% (inactive) | – |
| O=C(CCl)N(Cc1cccc([N+](=O)[O-])c1)c1cccc(Cl)c1 | – | 6.51 µM (active) |
| CC(=O)c1ccccc1NC(=O)COC(=O)C1COc2ccccc2O1 (stereo not given) | 1.1% (inactive) | – |
| N#CCSc1nc(-c2ccccc2)nc2ccc(F)cc12 | -0.769% (inactive) | – |
| NC(=O)c1ccccc1N(Cc1ccccc1)S(=O)(=O)c1ccccc1 | 2.72% (inactive) | – |
| COc1cccc(OCC(=O)NCCS(=O)(=O)N2CCN(c3ccccc3)CC2)c1 | 8.66% (inactive) | – |
| CCCC(=O)Nc1nc2ccc(NC(=O)c3cccnc3)cc2s1 | – | 6.31 µM (active) |
| CC(C)CNC(=O)C1(C)CCCN1C(=O)CSc1ccccc1 (stereo not given) | 20.3% (inactive) | – |
| COC(=O)c1ccc2nc(-c3ccc(C)cc3)c(Cc3ccc(OC)cc3C)n2c1 | 2.62% (inactive) | – |
| Cc1ccc(NC(=O)Cn2nnc(C(=O)NCc3ccco3)c2N)c(C)c1 | – | 20.6 µM (active) |
| O=C(N=C1SC2CS(=O)(=O)CC2N1Cc1ccccc1)c1ccccc1 (stereo not given) | 2.42% (inactive) | – |
| O=c1c2ccccc2ncn1/N=C/c1ccccc1 | 3.2% (inactive) | – |
| COc1cccc(C(=O)Nc2nnc(S(=O)(=O)N3CCCCC3)s2)c1 | -9.49% (inactive) | – |
| CC(=O)Nc1ccc2nc(NC(=O)CS(=O)(=O)c3ccc(F)cc3)sc2c1 | -0.931% (inactive) | – |
| COc1ccc(CC(NC(C)=O)C(=O)NC2CCN(C(=O)c3ccc(OC)c(OC)c3)CC2)cc1OC (stereo not given) | 8.35% (inactive) | – |
| Cc1sc2nc(-c3ccccc3F)oc(=O)c2c1C | 1.74% (inactive) | – |
| CC(C)(C)C1CCC(=O)N2CCC[C@]2(c2ccccc2)C1 (stereo not given in full) | 0.351% (inactive) | – |
| C/C(=N\Nc1ccc(Cl)nn1)c1ccccc1O | – | 0.731 µM (active) |
| COc1ccc(NC(=O)COC(=O)C2COc3ccccc3O2)cc1 (stereo not given) | 6.35% (inactive) | – |

| SMILES | activity, negative = less viability | Potency |
| --- | --- | --- |
| O=C(CCN1CCCCC1)Nc1ccc(F)c(F)c1 | -0.559% (inactive) | – |
| CC(=NNC(=S)N1CCCCCC1)c1ccccn1 | -17.2% (inactive) | – |
| CCCS(=O)(=O)NC(=O)C1(C)CCCN(C(=O)c2ccnc(Cl)c2)C1 (stereo not given) | 22.2% (inactive) | – |
| CCOC(=O)c1[nH]ncc1CN1CCCC(C(=O)c2ccc(OC)cc2C)C1 (stereo not given) | 2.6% (inactive) | – |
| COc1ccc(OC)c(NC(=O)N[C@H](Cc2ccccc2)C(=O)NN)c1 | -17.7% (inactive) | – |
| O=C(Cc1ccccc1)Nc1ccc(NC(=O)c2cccnc2)cc1 | 12.2% (inactive) | – |
| COc1cc(NC(=O)C2=C(C)OCCS2)c(Cl)cc1C(=O)NCCCN1CCCC(C)C1 (stereo not given) | -6.88% (inactive) | – |
| Cc1ccc([C@@H]2CC(=O)[C@@H]3CN(S(=O)(=O)c4ccc(C)cc4)[C@H](c4ccccc4F)C[C@@H]3N2S(=O)(=O)c2ccc(Cl)cc2)cc1 | 19.9% (inactive) | – |
| COc1cc(OC)cc(C(=O)N[C@H](C(=O)Nc2nc3ccccc3[nH]2)C(C)C)c1 | – | 1.16 µM (active) |
| Cc1ccc(NC(=S)N(CCCN2CCC(C)CC2)Cc2ccco2)cc1 | 0.938% (inactive) | – |
| COC(=O)c1ccc(C2CC(=O)Nc3cc(OC)c(OC)cc32)cc1 (stereo not given) | 1.74% (inactive) | – |
| Nc1nnc(SCC(=O)Nc2ccc3nc(SCC(=O)Nc4ccccc4)sc3c2)s1 | -8.95% (inactive) | – |
| CC(NC(=S)Nc1ccccc1)C1COc2ccccc2O1 (stereo not given) | -2.44% (inactive) | – |
| CN(C)CCOc1ccc(Cl)cc1C(C)(C)C | -6.35% (inactive) | – |
| Clc1cccc(Cl)c1OCCOCCNCc1ccccc1 | -2.39% (inactive) | – |
| CCn1c(/C=C/c2ccc([N+](=O)[O-])o2)nc2ccccc2c1=O | – | 2.59 µM (active) |
| CCOC(=O)c1c(C)[nH]c2c1-c1ccccc1C(=O)C2=O | – | 2.91 µM (active) |
| O=C(Nc1nnc(SCc2ccccc2Cl)s1)c1cccc([N+](=O)[O-])c1 | – | 18.4 µM (active) |
| COC(=O)[C@]12CCCCC=C1N(Cc1ccc3c(c1)OCO3)C(=O)[C@H](CC(=O)NCc1cccs1)C2 | -16.6% (inactive) | – |
| Cc1cc(C)c(NC(=O)c2oc3ccccc3c2COc2ccccc2)c(C)c1 | -3.26% (inactive) | – |
| COc1cccc(NC(=O)COC(=O)CCOc2ccccc2OC)c1 | -0.605% (inactive) | – |
| COc1ccc(CNC(=O)c2ccc(-c3cccnc3)c3ccoc23)cc1OC | -8.56% (inactive) | – |
| Cc1ccc2nc(-c3cccnc3)c(NC3CCCC3)n2c1 | 1.6% (inactive) | – |
| O=C(Nc1cc(Br)ccc1F)c1nc[nH]c1C(=O)NCc1ccccc1 | -4.69% (inactive) | – |
